# Measured values from PubChem BioAssay (NCI).
# This is part of a sample that, as a whole, favours compounds with a hit. Of some 83,000 tested, about 20% had one in any assay.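 Growth was measured after 48 h exposure to one concentration of compound in 96-well plates. Values under 10 count as active.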 Values without a mark were called inactive. The source made the active and inactive calls.
# Test system: MDA-MB-468 breast
# Experiment: NCI-60 one-dose screen, 48 h (100 = growth as untreated, 0 = no growth, -100 = all killed)
# Settings: 10 µM unless noted
row,SMILES,growth
1,O=CN1N=C(c2ccc(Nc3ccnc4cc(Cl)ccc34)cc2)CC1c1ccccc1 (stereo not given),3.07% (active)
2,O=S(=O)(c1ccccc1)N1CCCN(c2nc(-c3ccccc3)nc3nc(-c4ccccc4)oc23)CC1,116%
3,Cc1cc(C(=O)Nc2cc(Oc3ccc4nc(NC(=O)C5CC5)cn4n3)ccc2C)n(C)n1,21%
4,CS(=O)(=O)Nc1cc(-c2ccc3ncc(C#N)c(Nc4cccc(Cl)c4F)c3c2)cnc1Cl,-45.3% (active)
5,CCOC(=O)Cc1cnn(C)c1NC(=O)c1ccc(Cl)cc1NC(C)=O,89.9%
6,O=C1NC(=O)/C(=C/C=C/c2ccccc2)S1,63.3%
7,Cn1c(/C=C(\C#N)c2cccc(C(F)(F)F)c2)nc2c(N3CCOCC3)nc(Cl)nc21,-40.3% (active)
8,COc1cc(-c2nc3sccn3c2-c2ccnc(NCCCNS(=O)(=O)c3ccc(F)cc3)n2)ccc1F,61.3%
9,O=C1CCCCN1c1ccc(C2=NCCCN2)cc1,82.2%
10,N#CSCC1CC(O)(c2ccccc2)CC(c2ccc(Cl)cc2)O1 (stereo not given),47.3%
11,COC(=O)OC1C(O[C@H]2C[C@H]3[C@@H]4CC=C5C[C@@H](O)CC[C@]5(C)[C@H]4CC[C@]3(C)[C@H]2[C@H](C)C(=O)CCC(C)C)OCC(O)C1OC1OCC(O)C(O)C1OC(=O)c1ccc(OC)cc1 (stereo not given in full),-22.8% (active)
12,Cc1ccccc1NC(=O)Cc1csc2[n+]1C(=O)/C(=C/c1ccc([N+](=O)[O-])cc1)S2,116%
13,CCOC(=O)[C@@H](C)C[C@H](Cc1ccccc1)NC(=O)c1csc([C@@H](C[C@H](C(C)C)N(C)C(=O)[C@@H](NC(=O)[C@H]2C[C@H](O[Si](C)(C)C(C)(C)C)CCN2C)C(C)C)OC(C)=O)n1,3.46% [9.25 µM] (active)
14,O=C(Nc1nc(-c2ccccc2Cl)cs1)c1cc(-c2ccc(Br)cc2)nc2ccccc12,5% (active)
15,O=C(/C=C/c1ccc(F)cc1)N1CCN(C(=O)/C=C/c2ccc(C(F)(F)F)cc2)CC1,117%
16,O=C(CCCn1c2c(sc3ccccc32)c(=O)n2nnc(-c3ccccc3)c12)NCCc1cnc[nH]1,-91% (active)
17,CC(C)C1C2=C(NCCN1C(=O)c1ccncc1)C(C)(C)N(Cc1ccccc1)C2=O (stereo not given),110%
18,COc1cc(COC(=O)CCCCC[P+](c2ccccc2)(c2ccccc2)c2ccccc2)c(OC)c2c1OCO2,-2.4% (active)
19,Nc1c(C(=O)Nc2cccc3ncccc23)sc2nc3c(cc12)C(=O)CCC3,12.4%
20,Cc1ccc(O)c(Cc2ccccc2)c1,101%

row,SMILES,growth
1,CCCCCCCCCCCCCC1=NCC[N+]1(CCO)Cc1ccccc1 (stereo not given),-81.2% (active)
2,Cc1cc(-c2ccc(N=Nc3ccc4c(S(=O)(=O)O)cc(S(=O)(=O)O)c(N)c4c3O)c(C)c2)ccc1N=Nc1ccc2c(S(=O)(=O)O)cc(S(=O)(=O)O)c(N)c2c1O,98.2%
3,COC(=O)CCOc1ccccc1,80%
4,CC(C)(C)OC(=O)N1CCc2c(sc3ncnc(N/N=C/c4ccc(Br)cc4)c23)C1,24.9%
5,CC(=O)OC(C(=O)O)c1ccccc1 (stereo not given),104%
6,COc1cccc(/C=C/c2c(C(=O)O)cccc2[N+](=O)[O-])c1OC,108%
7,C[C@@H]1CC[C@H]2[C@@H](C)C(O)O[C@@H]3O[C@]4(C)CC[C@@H]1[C@]32OO4 (stereo not given in full),27.7%
8,CC(C)[C@@H](C)/C=C/[C@@H](C)[C@H]1CCC2=C3C=CC4=CC(=O)CC[C@]4(C)[C@H]3CC[C@@]21C,97.3%
9,O=C1c2cc3c(cc2-c2c1c1ccc(F)cc1c(=O)n2C[C@H](O)[C@H](O)[C@H](O)CO)OCO3,-39.9% (active)
10,Cc1cc2c(cc1C)NC1=C(N2)OC(c2c3ccccc3cc3ccccc23)C1=O (stereo not given),-18.6% (active)
11,S=c1[nH]nc2ccccn12,98.2%
12,CCOc1ccc(Nc2nc(-c3ccc4c(c3)NC(=O)CO4)cs2)cc1,17.8%
13,Cc1nc2sc(C(=O)Nc3ccccc3)c(N)c2cc1C(=O)/C=C/c1ccccc1,2.08% (active)
14,O=C(Nn1c2c(sc1=NC1CC1)C(=O)c1ccccc1C2=O)c1cc2ccc1CCc1ccc(cc1)CC2,32.4%
15,c1ccc(-c2nc(N3CCNCC3)c3oc(-c4ccccc4)nc3n2)cc1,-74% (active)
16,C=C1C(=O)O[C@H]2[C@H]1CC/C(COC(=O)c1cc3ccccc3s1)=C\CC[C@@]1(C)O[C@@H]21,-48.4% (active)
17,CC(=O)OC[C@]12CC[C@@H]([C@@H](C)C(N)=O)[C@@H]1[C@H]1CC[C@@H]3[C@@]4(C)CC[C@H](OC(C)=O)C(C)(C)[C@@H]4CC[C@@]3(C)[C@]1(C)CC2,-40.4% [100 µM] (active)
18,O=C(CBr)CN1C(=O)c2ccccc2C1=O,103%
19,CCCCCCCCCCCCOC(=O)/C=C\C(=O)NC(N)=O,82.1%
20,COc1cccc(-c2nn(-c3ccccc3)cc2-c2ccnc(NCCCNS(=O)(=O)c3ccc(C(F)(F)F)cc3)c2)c1,-9.51% (active)
